# Hit rate of the full screen: of about 69,000 compounds, about 420 (0.61%) showed an effect of 50% or more. The list comes from a sample in which strong results are over-represented; it also holds similar structures and randomly drawn compounds.
# Biological target: T1, Histidine--tRNA ligase (Leishmania infantum) (UniProt A4I591)
# T1 sequence (whole entry): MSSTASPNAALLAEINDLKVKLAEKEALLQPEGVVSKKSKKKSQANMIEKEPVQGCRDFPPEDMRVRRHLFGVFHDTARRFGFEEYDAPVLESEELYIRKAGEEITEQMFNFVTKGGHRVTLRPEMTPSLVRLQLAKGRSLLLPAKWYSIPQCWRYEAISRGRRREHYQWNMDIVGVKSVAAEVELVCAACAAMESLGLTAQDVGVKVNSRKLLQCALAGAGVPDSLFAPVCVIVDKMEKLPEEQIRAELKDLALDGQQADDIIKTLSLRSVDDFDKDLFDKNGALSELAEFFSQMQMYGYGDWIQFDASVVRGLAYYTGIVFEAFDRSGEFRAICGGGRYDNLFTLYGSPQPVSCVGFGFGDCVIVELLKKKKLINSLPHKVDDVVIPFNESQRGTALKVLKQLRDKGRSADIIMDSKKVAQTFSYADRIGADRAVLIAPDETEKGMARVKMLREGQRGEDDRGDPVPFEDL
# Experiment: Leishmania infantum Histidine tRNA synthetase (LdHisRS)
# Type: functional
# Design: scale not given: in the data most compounds retested in dose-response had high values
# Conditions: 30 µM
row,Compound,Percent Effect [%]
1,Cc1nnsc1C(=O)N1CC[C@H](c2ccccc2)[C@@H]2[C@H]1CCCCN2C,7.29
2,Cn1cccc1C(=O)N[C@@H]1CN(Cc2cccs2)[C@@H]2COC[C@@H]21,5.71
3,O=C1CC(c2ccc(O)cc2)c2sc(C(=O)O)c(-c3ccccc3)c2N1 (stereo unspecified),20.8
4,CN1CCCCC1c1cncc(N2CCC(O)CC2)n1 (stereo unspecified),14.5
5,CC(C)C1CCCN1C(=O)Nc1ccc(=O)n(C)c1 (stereo unspecified),119
6,CN(Cc1ccco1)C(=O)Nc1ccc(=O)n(C)c1,102
7,COc1cc(N2C[C@@H]3COC[C@]3(C(=O)NCc3ccccn3)C2)ncn1,5.26
8,O=C(CC1CC1)N[C@@H]1CN(Cc2ccc(F)cc2)C[C@@H]2CCCO[C@@H]21,11.4
9,CCC(=O)Nc1ccc2c(c1)C1(CCOCC1)CN2CCOC,46
10,c1cnc(N2CCC3(CC2)CN(CC2CC2)c2ccccc23)nc1,70.7
11,Cn1nc2c(cc1=O)CN(CC1CCCCO1)CC2 (stereo unspecified),104
12,CCNc1cc(N2CCN(C(=O)c3ccc(OC)cc3)CC2)nc(C)n1,2.4
13,COc1cccn(CC(=O)N2CCCC3(CCCCC3)C2)c1=O,110
14,c1coc(CN2C[C@H](OCC3CCOCC3)[C@H]3COC[C@H]32)c1,9.02
15,NCC(c1ccc(Cl)cc1)N1CCc2sccc2C1 (stereo unspecified),13.7
16,COCc1nc(CNc2cccc(-c3nc(C)c(C)o3)c2)cs1,0
17,CC(C)CN1C[C@@H]2C(=O)NC3(CCN(C(=O)c4cccnc4)CC3)[C@@H]2C1,23.3
18,NC(=O)c1cc(-n2cc(-c3cccc(C(=O)O)c3)cn2)cs1,10.5
19,O=C1CO[C@H]2CN(Cc3ccc(F)c(F)c3)C[C@H]2N1,1.35
20,O=C([C@H]1CCS(=O)(=O)[C@@H]2CN(CCc3ccccc3)C[C@H]12)N1CCCC1,17.6
21,COc1c(C(=O)N2CCC(CSc3ccccc3)C2)c(C)nn1C (stereo unspecified),19.2
22,O=C(c1cc(-c2ccco2)nc2c(Cl)cccc12)N1CCS(=O)(=O)CC1,15

row,Compound,Percent Effect [%]
1,Cc1ccc(-c2nnc(CN3CCc4cnc(C)nc4C3)o2)cc1,40
2,CCC(C)CNc1ccc2oc(COC)nc2c1 (stereo unspecified),94.2
3,CCCn1nc2c(cc1=O)CN(Cc1nc(-c3ccoc3)no1)CC2,2.67
4,c1cncc(-c2ccc3c(c2)C2(CC3)CCN(c3nncs3)CC2)c1,53.3
5,Cc1ccc(-n2nc(C)c3c2NC(=O)CC3c2cnc(N)s2)cc1 (stereo unspecified),17.3
6,COc1ccc2c(c1)CC(NCc1cccc(NC(C)=O)c1)CC2 (stereo unspecified),43.6
7,CN(Cc1cccnc1)[C@@H]1CN(Cc2ccccn2)[C@@H]2CCCO[C@H]12,8.33
8,COC(=O)N1C[C@H]2CC[C@@H]1CN(Cc1cscn1)C2,22.9
9,CN(C)c1nccc(NCc2cc(-c3ccco3)n[nH]2)n1,34.3
10,NC(=O)c1ccc(N2CCCCC2)c(NC(=O)c2cc(Br)ccc2Cl)c1,80.7
11,NC(=O)C1=NN2C(=NS(=O)(=O)c3ccccc32)N1,14.8
12,O=C1CC(c2ccncc2)c2c(c(C(=O)O)cn2-c2ccc(F)cc2)N1 (stereo unspecified),29.1
13,CCOCC(=O)N1C[C@@H]2CC[C@H](Oc3ccccc3)[C@@H]2C1,26.3
14,O=S1(=O)C[C@@H]2[C@H](C1)N(Cc1cc(F)cc(Cl)c1)CCN2CCO,0
15,O=C([C@@H]1C[C@@H]2CCN(Cc3ccco3)C[C@H]2O1)N1CCCO1,15
16,Cn1nc(Cn2ccnc2)c2c1CN(c1nccs1)C2,52.6
17,CC(C)C(C)NC(=O)Nc1cccn(C)c1=O (stereo unspecified),63.4
18,Cn1ccc(NC(=O)CN2C[C@H]3CC[C@@H]2CN(Cc2ccccn2)C3)n1,0
19,COC[C@@]12CCO[C@@H]1CCN(C(=O)Cc1cccc(F)c1)C2,19.4
20,CCn1nc(C)cc1C(=O)N1CC[C@H](OC)[C@H]2CN(CC3CC3)C[C@H]21,3.95
21,c1ccc(-c2cc(CN3C[C@@H]4CC[C@H](C3)N(CC3CCC3)C4)on2)cc1,51.7
22,Cc1csc(C2(NCc3csc(C4CC4)n3)CCCC2)n1,8.6

row,Compound,Percent Effect [%]
1,O=C1NCC(C(=O)NCc2ccccc2CN2CCOCC2)N1 (stereo unspecified),7.25
2,O=C(NC1CC1)[C@@H]1C[C@@H]2CCN(Cc3ccccc3)C[C@@H]2O1,-7
3,CC(C)=CCN1CCN(Cc2ncc[nH]2)[C@H]2CS(=O)(=O)C[C@H]21,0
4,O=C(Cc1csc(-c2ccco2)n1)N1CCN(c2nccs2)CC1,20
5,COc1cccn(Cc2nnc(-c3cccnc3)o2)c1=O,39.3
6,Cc1nc(C(=O)N2CCN(C(=O)C3CCC3)[C@@H]3CS(=O)(=O)C[C@@H]32)cs1,2.67
7,O=C(NC1CC(F)(F)C1)[C@]12COC[C@H]1CN(Cc1ccccc1)C2,24
8,COCc1cccc(NCc2cccnc2)c1,6.67
9,Cc1cc(C(=O)NCc2cccnc2N2CCc3ccccc3C2)[nH]n1,21.4
10,CNC(=O)[C@H]1C[C@@H]2CN(S(=O)(=O)c3ccccc3)C[C@@H]2N1C(C)=O,14.2
11,CN(Cc1ccco1)[C@@H]1CN(Cc2nccn2C)[C@@H]2CCCO[C@H]12,27
12,O=C(NCC1CC1)[C@@H]1CCO[C@@H]2CCN(Cc3ccsc3)C[C@H]21,20
13,Cc1cc(CN2CCc3cncnc3C2)on1,24
14,CC(C)N(C)C[C@H]1OC[C@@H]2CCN(Cc3cccc(C#N)c3)C[C@@H]21,10
15,O=C(c1ccccn1)N1CC[C@H]2C(=O)N(c3ccsc3)CCO[C@H]2C1,18
16,COc1ccc(-n2cc(CCO)cn2)cc1C,69.6
17,COc1cccc(CN2CC(=O)N(c3ccccc3C)CC2C)c1OC (stereo unspecified),38.5
18,O=C(NCc1cccnc1)[C@H]1C[C@@H]2CCN(c3ccncn3)C[C@H]2O1,15.3
19,CNC(=O)CN1CC[C@H]2CN(C(=O)c3cccn3C)C[C@H]2C1,2.78
20,COc1ccccc1C(C)(C)NCc1ccc(C)o1,2.86
21,CN(C)C[C@H]1OC[C@@H]2CCN(C(=O)c3cccn3C)C[C@@H]21,9.43
22,COc1ccc(NC(=O)N(C)Cc2ccco2)cn1,16

row,Compound,Percent Effect [%]
1,CCc1cc(N[C@@H]2C[C@H]3CC[C@@H]2C3)n2nccc2n1,25.7
2,O=C(CC1CC1)N1C[C@@H]2CN(c3ccccc3)C(=O)[C@@H]2C1,21.1
3,Cn1cccc(NC(=O)COc2ccc(Br)cc2)c1=O,26.1
4,CNC(=O)CN1CC[C@H]2CN(C(=O)c3ccccc3F)C[C@H]2C1,16.7
5,CN(C)C(=O)CN1CCCC1c1cccc(Cc2ccccc2F)n1 (stereo unspecified),55.7
6,O=C(NCC1CC1)[C@@H]1CCO[C@@H]2CCN(CCc3ccccc3)C[C@H]21,13.7
7,Cc1ccc(C(=O)N2C[C@H]3CCC[C@@]3(COc3ccccn3)C2)nc1,16.4
8,Nc1ccc(C(=O)N2C[C@@H]3CC[C@H](C2)N(Cc2ccccc2)C3)cn1,9.57
9,CC(c1ccccc1)N1Cc2nc(N(C)C)ncc2C1=O (stereo unspecified),3.54
10,Cc1cc(C(=O)N2C[C@@H]3CN(S(C)(=O)=O)CCO[C@@H]3C2)c(C)o1,-1.75
11,CC(C)(C)c1ccc(OCC(=O)O)c(CN2C[C@H]3C[C@H](O)C[C@H]3C2)c1,14.5
12,Cc1cccc(COC[C@@H]2CC[C@H]3[C@H](CCN3Cc3ccco3)O2)n1,13.3
13,CN(CCCN1CCCCCC1)C(=O)c1ccccc1NCC(=O)O,50.6
14,Cc1noc(CN2C[C@H]3CC[C@@H]2CN(C2Cc4ccccc4C2)C3)n1,20.4
15,Cc1ccc(-c2nc(CN3CCc4nn(C)c(=O)cc4C3)no2)cc1,52.4
16,Cc1ccccc1CN1C[C@@H]2CC[C@H](C1)N(CC1CCC1)C2=O,34.4
17,c1cc2nccc(CC3CCCN(Cc4ncc[nH]4)CC3)c2cn1 (stereo unspecified),50
18,Cc1nc(COC[C@@]23CCC[C@@H]2CN(Cc2nccs2)C3)cs1,15.8
19,COCCN(CC1CC1)c1nc(CCN)nc2sc(C)c(C)c12,32.7
20,Cc1ccc(CNC(C)(C)c2noc(C(C)(C)C)n2)o1,27.1
21,O=C(c1cnccn1)N1CCN2C[C@H](OCc3ccccc3F)C[C@H]2C1,1.37
22,COc1ccc(N2CCC(N3CCOC(C(F)(F)F)C3)CC2)cc1 (stereo unspecified),14.3

row,Compound,Percent Effect [%]
1,Cc1cnc(C(=O)N(CCN(C)C)Cc2ccc(Cl)cc2)cn1,24
2,O=C1COC2(CCN(Cc3ccoc3)CC2)CN1CCn1cccn1,21.4
3,Cc1c(CN2CCOCC2)c(O)n(CCc2ccccc2)c(=O)c1C#N,60.5
4,CCC1=NN2C(=N)/C(=C\c3cccn3-c3ccc(Br)cc3)C(=O)N=C2S1,11
5,Cc1ncsc1C(=O)N1CC[C@@H]2[C@@H](CC1)OCCN2c1cccnc1,10.5
6,c1ccc(CN2CC[C@@H]3O[C@H](COCc4ccncc4)CC[C@@H]32)nc1,10.9
7,CN(Cc1nc(N)c2ccccc2n1)CC1CCCN1c1cccnn1 (stereo unspecified),21.3
8,CCc1ccc(-c2cc(C(F)(F)F)nc(N3CCC(N)CC3)n2)cc1,71
9,Cc1c(CN2CCOCC2)c(O)n(CCO)c(=O)c1C#N,47.4
10,FC(F)(F)c1cccc(C2(CNCc3cc[nH]c3)CCOCC2)c1,12.7
11,COc1ncc(-c2cc(NC3CCCC3)nc3[nH]ccc23)c(OC)n1,21.3
12,C[C@H]1C(=O)NC[C@H]2CN(Cc3cccc(F)c3)C[C@H]21,15.6
13,Cc1ccc(N2CC[C@@H]3O[C@@H](c4ccncn4)C[C@H]3C2)nn1,16.2
14,CCn1nc2c(cc1=O)CN(Cc1nc3ccccc3o1)CC2,12.9
15,Cc1nc(CCN)cc(N2CCC(O)(c3ccccc3)C2)n1 (stereo unspecified),7.04
16,CC(C)c1nc(CC(=O)Nc2nc(CN3CCCCCC3)cs2)cs1,53.3
17,Cc1nc2c(c(=O)[nH]1)CN(C(=O)CC[C@@H]1CCCN3CCCC[C@H]13)C2,3.54
18,Cn1nc2c(cc1=O)CN(Cc1coc(-c3cccc(F)c3)n1)CC2,90.3
